Results published in PubChem BioAssay (NCATS).
Results filed as inconclusive are left out. Active and inactive are the calls of the source. Unless noted, calls come from the whole dose curve.

Experiments:
[1] = Validation screen for inhibitors of Lassa infection (AID 463096); note: % is set by controls: 0 for no effect and ±100 for the full control effect
[2] = Inducers of the Endoplasmic Reticulum Stress Response (ERSR) in human glioma: Validation (AID 504836; active = well fitted curve in the direction sought with a large enough effect; an effect the other way counts as inactive or inconclusive; note: 0% is about no effect)
How it was run: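 ERSR induction read as luciferase luminescence (Bright-Glo, 10 min at room temperature) in stably transfected human U87-MG glioma cells exposed to compounds for 16 h, using GRP78 as sensor.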

[3] = qHTS for Inhibitors of the Functional Ribonucleoprotein Complex (vRNP) of Lassa (LASV) Arenavirus: LASV Primary Screen - GLuc reporter signal (AID 1347082; calls by dose curve; tested in HEK293 reporter line; note: series mostly up to about 57 µM; % is set by controls: 0 for no effect and ±100 for the full control effect; nearly all actives have a fitted effect of over 60% in size)
[4] = qHTS for Inhibitors of the Functional Ribonucleoprotein Complex (vRNP) of Lassa (LASV) Arenavirus: Viability assay - alamar blue signal for LASV Primary Screen (AID 1347083; calls by dose curve; tested in HEK293 reporter line; note: series mostly up to about 57 µM; % is set by controls: 0 for no effect and ±100 for the full control effect; nearly all actives have a fitted effect of over 80% in size)
[5] = qHTS for Inhibitors of the Functional Ribonucleoprotein Complex (vRNP) of Lymphocytic Choriomeningitis Arenaviruses (LCMV): Viability assay - alamar blue signal for LCMV Primary Screen (AID 1347085; calls by dose curve; tested in HEK293 reporter line; note: series mostly up to about 57 µM; % is set by controls: 0 for no effect and ±100 for the full control effect; nearly all actives have a fitted effect of over 80% in size)
[6] = target: Nucleoprotein (Lymphocytic choriomeningitis virus (strain Armstrong)) (UniProt P09992); assay: qHTS for Inhibitors of the Functional Ribonucleoprotein Complex (vRNP) of Lymphocytic Choriomeningitis Arenaviruses (LCMV): LCMV Primary Screen - GLuc reporter signal (AID 1347086); note: series mostly up to about 57 µM; % is set by controls: 0 for no effect and ±100 for the full control effect; nearly all actives have a fitted effect of over 70% in size
Chain of Nucleoprotein (Lymphocytic choriomeningitis virus (strain Armstrong)) (P09992 whole entry, looked up): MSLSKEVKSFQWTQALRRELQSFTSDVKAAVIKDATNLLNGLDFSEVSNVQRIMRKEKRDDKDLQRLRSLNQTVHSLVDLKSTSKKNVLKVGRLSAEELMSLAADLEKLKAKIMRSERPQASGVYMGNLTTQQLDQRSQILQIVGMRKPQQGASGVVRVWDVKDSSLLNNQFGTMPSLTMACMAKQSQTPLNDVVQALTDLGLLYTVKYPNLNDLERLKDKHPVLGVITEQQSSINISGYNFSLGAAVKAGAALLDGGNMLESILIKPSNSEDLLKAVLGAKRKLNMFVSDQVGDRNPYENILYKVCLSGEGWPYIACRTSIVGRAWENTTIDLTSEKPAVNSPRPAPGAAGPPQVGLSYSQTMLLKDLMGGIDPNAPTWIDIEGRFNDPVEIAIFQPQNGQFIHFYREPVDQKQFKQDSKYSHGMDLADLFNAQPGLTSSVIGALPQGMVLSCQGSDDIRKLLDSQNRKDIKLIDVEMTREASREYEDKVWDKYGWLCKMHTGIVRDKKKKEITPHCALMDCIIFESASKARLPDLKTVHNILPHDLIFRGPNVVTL

[7] = target: Alpha-galactosidase (Coffea arabica) (UniProt Q42656); assay: Counterscreen for Glucocerebrosidase Inhibitors: qHTS Assay for Coffee Bean alpha-Galactosidase at pH 4.5 (AID 957; active = well fitted curve in the direction sought with a large enough effect; an effect the other way counts as inactive or inconclusive;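 note: series mostly up to about 77 µM; plate controls were enzyme alone for no effect and no enzyme for full effect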)
Chain of Alpha-galactosidase (Coffea arabica) (Q42656 whole entry, looked up): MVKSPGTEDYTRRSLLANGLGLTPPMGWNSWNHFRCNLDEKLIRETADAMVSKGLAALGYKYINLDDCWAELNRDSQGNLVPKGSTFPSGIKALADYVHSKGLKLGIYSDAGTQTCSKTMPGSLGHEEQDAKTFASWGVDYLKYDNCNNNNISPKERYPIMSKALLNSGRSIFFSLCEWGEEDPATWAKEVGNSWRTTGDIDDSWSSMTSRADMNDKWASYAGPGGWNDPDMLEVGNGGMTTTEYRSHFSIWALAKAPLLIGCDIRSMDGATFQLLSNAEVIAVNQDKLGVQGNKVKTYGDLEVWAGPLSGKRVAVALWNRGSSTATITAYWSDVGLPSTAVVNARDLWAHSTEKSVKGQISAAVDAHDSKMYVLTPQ
How it was run: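 Fluorogenic qHTS at pH 4.5 (citrate buffer with Tween-20): 2 nM enzyme, 80 uM 4-MU-alpha-galactoside substrate, compound titrated 0.7 nM to 77 uM, 20 min room temperature. Glycine/NaOH stop; 4-MU read Ex 365/Em 440; Hill-equation AC50 against no-enzyme and enzyme controls.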

[8] = target: Alpha-galactosidase (Coffea arabica) (UniProt Q42656); assay: Counterscreen for Glucocerebrosidase Inhibitors: qHTS Assay for Coffee Bean alpha-Galactosidase at pH 5.9 (AID 998; active = well fitted curve in the direction sought with a large enough effect; an effect the other way counts as inactive or inconclusive;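 note: plate controls were uninhibited enzyme for no effect and no-enzyme basal signal for full effect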)
How it was run: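 Fluorogenic 4-MU substrate hydrolysis, 80 uM substrate and 2 nM coffee bean alpha-galactosidase, pH 5.9 citrate buffer, 20 min at room temperature, then NaOH/glycine stop. Titration 0.7 nM–77 uM, normalized to no-enzyme and enzyme controls, AC50 via Hill equation.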

[9] = target: Flap endonuclease 1 (Homo sapiens) (UniProt P39748); assay: qHTS Validation Assay for the Inhibitors of Human Flap endonuclease 1 (FEN1) (AID 488816; active = well fitted curve in the direction sought with a large enough effect; an effect the other way counts as inactive or inconclusive; note: % is set by controls: 0 for no effect and ±100 for the full control effect)
Chain of Flap endonuclease 1 (Homo sapiens) (P39748 whole entry, looked up): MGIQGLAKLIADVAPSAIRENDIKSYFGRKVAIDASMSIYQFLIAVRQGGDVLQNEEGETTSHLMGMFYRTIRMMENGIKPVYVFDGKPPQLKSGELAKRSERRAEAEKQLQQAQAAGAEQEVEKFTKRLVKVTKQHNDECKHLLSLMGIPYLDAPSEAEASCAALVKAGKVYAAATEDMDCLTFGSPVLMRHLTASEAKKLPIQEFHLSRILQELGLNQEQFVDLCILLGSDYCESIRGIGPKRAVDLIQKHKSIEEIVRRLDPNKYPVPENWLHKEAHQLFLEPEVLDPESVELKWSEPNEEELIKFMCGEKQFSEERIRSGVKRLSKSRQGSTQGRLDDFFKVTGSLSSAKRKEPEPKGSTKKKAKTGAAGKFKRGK
How it was run: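 qHTS format: compounds and 10 nM FEN1 incubated 15 min at room temperature before adding 50 nM substrate. Cleavage followed by reads at 0 and 15 min; normalized data fitted to a four-parameter Hill curve.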

[10] = HTS Assay for Allosteric Antagonists of the Human D2 Dopamine Receptor: Hit Validation in HTRF (AID 624455; active = well fitted curve in the direction sought with a large enough effect; an effect the other way counts as inactive or inconclusive;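 note: stable D1 dopamine receptor cell line scored for blocking the D1 response; % is set by controls: 0 for no effect and ±100 for the full control effect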)
How it was run: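 Inhibition of the D1-mediated response was measured by HTRF. Cells used were a line stably expressing the D1 dopamine receptor.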

[11] = target: M-phase phosphoprotein 8 (Homo sapiens) (UniProt Q99549); assay: qHTS Validation Assay for Inhibitors for MPP8 Chromodomain Interactions with Methylated Histone Tails (AID 488949; active = well fitted curve in the direction sought with a large enough effect; an effect the other way counts as inactive or inconclusive;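 note: 50 nM MPP8 with 50 nM peptide preformed then compounds added for 30 min; AlphaScreen signal from MPP8 chromodomain bound to biotinylated H3K9me3 peptide; top concentration of the series differs between compounds; % is set by controls: 0 for no effect and ±100 for the full control effect; nearly all actives have a fitted effect of over 55% in size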)
Chain of M-phase phosphoprotein 8 (Homo sapiens) (Q99549 whole entry, looked up): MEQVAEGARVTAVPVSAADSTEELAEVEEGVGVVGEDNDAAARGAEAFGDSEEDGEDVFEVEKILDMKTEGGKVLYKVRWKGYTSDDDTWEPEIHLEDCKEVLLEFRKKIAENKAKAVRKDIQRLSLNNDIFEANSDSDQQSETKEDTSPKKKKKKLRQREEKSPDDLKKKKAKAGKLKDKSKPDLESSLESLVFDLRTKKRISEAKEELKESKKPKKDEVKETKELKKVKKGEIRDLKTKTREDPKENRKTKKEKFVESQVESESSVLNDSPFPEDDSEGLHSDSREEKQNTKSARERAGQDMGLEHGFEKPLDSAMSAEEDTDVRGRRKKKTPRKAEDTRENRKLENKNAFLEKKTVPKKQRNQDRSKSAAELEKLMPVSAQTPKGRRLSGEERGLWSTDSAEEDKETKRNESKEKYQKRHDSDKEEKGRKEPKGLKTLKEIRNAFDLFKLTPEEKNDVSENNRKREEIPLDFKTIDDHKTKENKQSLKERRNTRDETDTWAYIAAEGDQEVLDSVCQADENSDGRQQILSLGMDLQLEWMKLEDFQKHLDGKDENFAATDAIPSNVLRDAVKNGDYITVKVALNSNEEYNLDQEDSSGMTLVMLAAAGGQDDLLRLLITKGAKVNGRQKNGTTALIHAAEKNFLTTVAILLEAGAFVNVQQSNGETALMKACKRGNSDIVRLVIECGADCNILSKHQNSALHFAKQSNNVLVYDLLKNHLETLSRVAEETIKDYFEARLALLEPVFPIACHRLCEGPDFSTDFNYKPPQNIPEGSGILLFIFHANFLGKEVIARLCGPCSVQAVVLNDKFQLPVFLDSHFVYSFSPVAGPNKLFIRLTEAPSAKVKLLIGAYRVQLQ
How it was run: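 50 nM MPP8 + 50 nM b-H3K9me3 peptide, PBS pH 7.4/0.01% Tween-20, 30 min RT; + cpd 30 min RT; + AlphaScreen donor/Ni-chelate acceptor beads 10 ug/mL final, 30 min dark; luminescence read.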

[12] = target: Arylsulfatase A (Homo sapiens) (UniProt P15289); assay: qHTS screen for enhancers of Arylsulfatase A (ASA1): LOPAC Validation Assay (AID 720538; active = well fitted curve in the direction sought with a large enough effect; an effect the other way counts as inactive or inconclusive; note: 0% is about no effect)
Chain of Arylsulfatase A (Homo sapiens) (P15289 whole entry, looked up): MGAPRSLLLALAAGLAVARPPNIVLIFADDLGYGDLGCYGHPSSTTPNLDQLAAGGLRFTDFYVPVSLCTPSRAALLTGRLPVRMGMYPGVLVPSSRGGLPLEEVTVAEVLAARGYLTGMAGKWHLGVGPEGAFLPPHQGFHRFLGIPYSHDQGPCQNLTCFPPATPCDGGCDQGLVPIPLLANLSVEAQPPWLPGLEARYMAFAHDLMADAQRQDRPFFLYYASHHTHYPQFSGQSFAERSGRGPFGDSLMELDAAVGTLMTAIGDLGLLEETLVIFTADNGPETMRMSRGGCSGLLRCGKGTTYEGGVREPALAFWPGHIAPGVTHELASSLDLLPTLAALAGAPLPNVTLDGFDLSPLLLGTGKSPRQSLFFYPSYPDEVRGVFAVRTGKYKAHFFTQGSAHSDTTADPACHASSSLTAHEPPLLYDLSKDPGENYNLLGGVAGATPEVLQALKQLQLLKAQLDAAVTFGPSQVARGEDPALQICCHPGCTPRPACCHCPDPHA
How it was run: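 MLD patient fibroblasts (SV40, ASA-I179S), 1536-well; adhere 6 hrs; cpd 48h, 37 degree C, 5% CO2; pNCS 0.5mM final in lysis buffer, 14h RT; stop 1N NaOH final; fluor. Ex525/Em598.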

[13] = qHTS Assay for Identifying Gametocytocidal Compounds (AID 743244; active = well fitted curve in the direction sought with a large enough effect; an effect the other way counts as inactive or inconclusive;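 note: % is set by controls: 0 for no effect and ±100 for the full control effect; actives lower the fluorescent signal which means gametocytes are killed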); conditions: P. falciparum 3D7 stage III-V gametocytes, alamarBlue, 72 h; max response: hits give low values
How it was run: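 Stage III-V P. falciparum 3D7 gametocytes, 20,000 per well, were exposed to compounds for 72 h at 37C, 5% CO2. AlamarBlue was then added for 24 h and viability was read as fluorescence at Ex 525/Em 598 nm.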

Nc1ccc(CCNc2ncnc3c2ncn3C2OC(CO)C(O)C2O)cc1 (configuration not stated)
inactive: Potency [1] | outcome [2] | Potency [3] | Potency [4] | Potency [5] | Potency [6]

C=CC1(C)CC(=O)C2(O)C(C)(O1)C(OC(C)=O)C(O)C1C(C)(C)CCC(O)C12C (configuration not stated)
inactive: Potency [1] | outcome [2] | Potency [3] | Potency [4] | Potency [5] | Potency [6]

CN1CCc2cc(O)c(O)cc2C(c2ccccc2)C1 (configuration not stated)
inactive: Potency [1] | outcome [2] | Potency [3] | Potency [4] | Potency [5] | Potency [6]

COC1(C2=NCCN2)COc2ccccc2O1 (configuration not stated)
inactive: Potency [1] | outcome [2] | Potency [3] | Potency [4] | Potency [5] | Potency [6]

O=C(O)/C=C/c1cnc[nH]1
inactive: Potency [1] | outcome [2] | Potency [3] | Potency [4] | Potency [5] | Potency [6]

Cn1ccnc1
inactive: outcome [7] | outcome [8] | Potency [1] | Potency [9] | outcome [2] | outcome [10] | Potency [3] | Potency [4] | Potency [5] | Potency [6]

Nc1ncnc2c1ncn2C1CCCO1 (configuration not stated)
inactive: Potency [1] | outcome [2] | Potency [3] | Potency [4] | Potency [5] | Potency [6]

O=C(O)CNC(=O)C(CS)Cc1ccccc1 (configuration not stated)
inactive: Potency [1] | Potency [11] | outcome [2] | Potency [12] | max response [13] -3.2% | Potency [3] | Potency [4] | Potency [5] | Potency [6]

O=C(O)CCC(=O)N1CCCC1C(=O)O (configuration not stated)
inactive: Potency [1] | outcome [2] | Potency [3] | Potency [4] | Potency [5] | Potency [6]

OC(CN1CCN(c2cccc(Cl)c2)CC1)C(c1ccccc1)c1ccccc1 (configuration not stated)
inactive: Potency [1] | outcome [2] | Potency [3] | Potency [4] | Potency [5] | Potency [6]
